Active and inactive are the calls of the source. Unless noted, calls follow the shape of the dose curve; as a rule, active = well fitted curve in the direction sought with a large enough effect in the repeat runs; inconclusive = weak or mixed curves; inactive = no such curve, though single readings can be large; an effect the other way counts as inactive or inconclusive.
Legend:
[1] = qHTS assay for small molecules that induce genotoxicity in human embryonic kidney cells expressing luciferase-tagged ATAD5 (AID 651632); also: nearly all actives have a fitted effect of over 15% in size
In short: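 HEK293T cells carrying a luciferase reporter tagged to ATAD5 were exposed to compound or DMSO vehicle for 16 hr at 37C, 5% CO2. Amplite was added, and after 30 min at room temperature luciferase activity was read as a marker of ATAD5 induction.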

[2] = qHTS assay for small molecules that induce genotoxicity in human embryonic kidney cells expressing luciferase-tagged ATAD5 - cell viability (AID 651634; calls by dose curve; also: nearly all actives have a fitted effect of over 25% in size; also: potency is read from the fitted curve at half-maximal effect)
In short: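 HEK293T cells expressing luciferase-tagged ATAD5 were exposed to compound or DMSO for 15.5 hr at 37C, 5% CO2. Viability was then read as live-cell protease activity by CellTiter-Fluor fluorescence after 30 min at 37C.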

[3] = qHTS assay for small molecule disruptors of the mitochondrial membrane potential - cell viability (AID 720634; calls by dose curve;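 also: human HepG2 liver cancer cells; nearly all actives have a fitted effect of over 20% in size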)
In short: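 HepG2 cells seeded overnight at 37 C, then exposed to compound or DMSO for 1 hr at 37 C, 5% CO2. m-MPI dye added, then CellTiter-Glo for 30 min at room temperature; viability read as ATP luminescence.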

[4] = qHTS assay for small molecule disruptors of the mitochondrial membrane potential (AID 720635); also: potency is read from the fitted curve at half-maximal effect
In short: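 HepG2 cells exposed to compound 1 hr at 37C, then Mito-MPS dye 30 min. Ratio read of aggregate (540/590 nm) versus monomer (490/535 nm) fluorescence.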

[5] = qHTS assay to test for compound auto fluorescence at 590 nm (red) in HepG2 cells (AID 720674)
In short: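 HepG2 cells, 2,000 per well in MEM with 10% FBS, attached overnight at 37 C, then got 23 nL compound or DMSO. After 1 hr at 37 C, 5% CO2, red fluorescence was read at 540/590 nm against Rose Bengal sodium as reference.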

[6] = qHTS assay to test for compound auto fluorescence at 535 nm (green) in HepG2 cells (AID 720675)
[7] = qHTS assay to test for compound auto fluorescence at 460 nm (blue) in HEK293 cells (AID 720678)
In short: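 Cells were seeded and left to adhere for 4-5 hr at 37C. Compounds were then pin-transferred. After an overnight incubation at 37C under 5% CO2, intrinsic fluorescence at 405/460 nm was measured and referenced to triamterene.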

[8] = qHTS assay to test for compound auto fluorescence at 590 nm (red) in HEK293 cells (AID 720679)
In short: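 Each well held 2,000 HEK293 cells in medium containing 10% dialyzed FBS. Following 4-5 hr attachment at 37C, 23 nL test compound or DMSO was added; plates sat overnight, and red fluorescence (540/590nm) was recorded.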

[9] = qHTS assay to test for compound auto fluorescence at 535 nm (green) in HEK293 cells (AID 720680)
[10] = qHTS assay to test for compound auto fluorescence at 460 nm (blue) in HEK293 cell free culture (AID 720681)
In short: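 Compounds were added to cell-free DMEM with 10% FBS and fluorescence read directly. The blue channel used 405 nm excitation and 460 nm emission, with triamterene as the reference fluorophore.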

[11] = qHTS assay to test for compound auto fluorescence at 535 nm (green) in HEK293 cell free culture (AID 720682)
In short: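 Read-out: 485/535 nm fluorescence intensity, calibrated against fluorescein. Medium only (DMEM + 10% FBS, no cells); test compound or DMSO vehicle added by pintool before plate reading.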

[12] = qHTS assay to test for compound auto fluorescence at 590 nm (red) in HEK293 cell free culture (AID 720683)
In short: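 Cell-free wells of DMEM with 10% FBS received compound, and intrinsic fluorescence was read at excitation/emission 540/590 nm. Values expressed as equivalence to Rose Bengal sodium.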

[13] = qHTS assay to test for compound auto fluorescence at 590 nm (red) in HepG2 cell free culture (AID 720684)
In short: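 Compound was pinned into wells holding MEM with 10% FBS and no cells, and red fluorescence was read at Ex/Em 540/590 nm. Signal is expressed as auto fluorescence equivalency relative to Rose Bengal sodium.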

[14] = qHTS assay to test for compound auto fluorescence at 460 nm (blue) in HepG2 cell free culture (AID 720685)
In short: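 Compound (23 nL) or DMSO pinned into cell-free MEM with 10% FBS; blue fluorescence read at 405/460 nm excitation/emission, expressed as auto-fluorescence equivalency to triamterene.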

[15] = qHTS assay to test for compound auto fluorescence at 535 nm (green) in HepG2 cell free culture (AID 720686)
[16] = qHTS assay to test for compound auto fluorescence at 460 nm (blue) in HepG2 cells (AID 720687)
In short: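 HepG2 cells in MEM with 10% FBS, attached overnight at 37 C, were exposed to compound or DMSO for 1 hr at 37 C, 5% CO2. Blue fluorescence was read at 405/460 nm, with triamterene as reference fluorophore.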

[17] = molecular target: Glucocorticoid receptor (Homo sapiens) (UniProt P04150); experiment: qHTS assay to identify small molecule agonists of the glucocorticoid receptor (GR) signaling pathway (AID 720691; active = well fitted activation curve with a large enough effect in the signal ratio in the repeat runs, not every such curve was filed as active; inconclusive = weak or mixed curves, or effect the other way; inactive = no such curve, though single readings can be large or run the other way; the % refers to the signal ratio; also: potency is read from the fitted curve at half-maximal effect); conditions: GR-bla HeLa, beta-lactamase reporter ratio, 18 h; activation: at 62.4 µM (top of the series) unless noted
In short: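 GR-bla HeLa cells (beta-lactamase reporter under glucocorticoid response element) were plated 4 h at 37 C/5% CO2, given compounds in DMSO, and incubated 18 h at 37 C. LiveBLAzer B/G FRET substrate was added for 2 h at room temperature, then fluorescence intensity read.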

[18] = molecular target: Glucocorticoid receptor (Homo sapiens) (UniProt P04150); experiment: qHTS assay to identify small molecule antagonists of the glucocorticoid receptor (GR) signaling pathway (AID 720692; active = well fitted inhibition curve with a large enough effect in the signal ratio in the repeat runs, not every such curve was filed as active; inconclusive = weak or mixed curves, or effect the other way; inactive = no such curve, though single readings can be large or run the other way; the % refers to the signal ratio; also: potency is read from the fitted curve at half-maximal effect)
In short: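 GR-bla HeLa cells (beta-lactamase reporter under glucocorticoid response element) were pre-plated 4 h at 37 C, treated with compounds plus 5 nM dexamethasone (final) for 18 h, then read by LiveBLAzer B/G FRET fluorescence after 2 h.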

[19] = qHTS assay for small molecule agonists of the p53 signaling pathway - cell viability (AID 651633; calls by dose curve; also: nearly all actives have a fitted effect of over 30% in size; also: potency is read from the fitted curve at half-maximal effect;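 as to activity change, negative = cytotoxicity: p53RE-bla HCT reporter cells with a stable beta-lactamase p53 reporter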)
In short: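 p53RE-bla cells were treated with compound for 16 hours at 37 C. Cytotoxicity was then measured as CellTiter-Glo luminescence after 30 min at room temperature.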
% is scaled to controls: 0 for no effect and ±100 for the full control effect.

Chain of Glucocorticoid receptor (Homo sapiens) (P04150 whole entry, looked up): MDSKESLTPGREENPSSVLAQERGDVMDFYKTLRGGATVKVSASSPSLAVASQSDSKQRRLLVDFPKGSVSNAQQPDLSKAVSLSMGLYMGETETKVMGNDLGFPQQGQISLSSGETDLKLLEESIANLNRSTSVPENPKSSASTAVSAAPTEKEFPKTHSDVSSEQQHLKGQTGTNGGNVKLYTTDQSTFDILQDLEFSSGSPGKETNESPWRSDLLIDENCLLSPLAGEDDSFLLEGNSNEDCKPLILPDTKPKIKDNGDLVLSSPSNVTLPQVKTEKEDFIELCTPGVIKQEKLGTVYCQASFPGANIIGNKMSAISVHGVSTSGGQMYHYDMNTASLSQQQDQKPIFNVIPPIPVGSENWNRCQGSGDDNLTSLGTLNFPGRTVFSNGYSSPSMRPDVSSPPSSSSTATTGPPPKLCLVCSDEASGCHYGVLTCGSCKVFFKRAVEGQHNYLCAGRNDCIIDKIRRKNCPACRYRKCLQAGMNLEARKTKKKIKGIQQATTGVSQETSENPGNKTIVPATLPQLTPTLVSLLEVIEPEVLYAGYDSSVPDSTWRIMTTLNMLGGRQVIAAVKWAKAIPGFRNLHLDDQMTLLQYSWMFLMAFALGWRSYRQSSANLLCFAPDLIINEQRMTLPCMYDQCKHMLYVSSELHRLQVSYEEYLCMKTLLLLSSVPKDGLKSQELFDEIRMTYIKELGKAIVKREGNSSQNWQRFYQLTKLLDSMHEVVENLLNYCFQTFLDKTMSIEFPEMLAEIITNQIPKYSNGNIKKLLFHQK

CCC(C)c1cc(C(C)(C)C)c(O)c(C(C)(C)C)c1 (configuration not stated)
inactive: Potency [1] | Potency [2] | Potency [3] | Potency [5] | Potency [6] | outcome [7] | Potency [8] | outcome [9] | outcome [10] | outcome [11] | Potency [12] | Potency [13] | outcome [14] | Potency [15] | outcome [16] | Potency [17] | Potency [18]
active: Potency [4] 21.3 µM

Cc1[nH]c(C)c(Cl)c(=O)c1Cl
inactive: Potency [1] | Potency [2] | Potency [3] | Potency [4] | Potency [5] | Potency [6] | outcome [7] | outcome [10] | outcome [11] | Potency [12] | Potency [13] | outcome [14] | Potency [15] | outcome [16] | Potency [17] | Potency [18]

CN(C)c1ccc(/C=C/c2ccc([N+](=O)[O-])cc2)cc1
inactive: activity change, negative = cytotoxicity [19] -6.1% [at 8.08 µM] | activity, negative = cytotoxicity [2] 49.6% [at 8.08 µM] | activity change, negative = cytotoxicity [3] -8.24% [at 8.08 µM] | fluorescence, relative to Rose Bengal [5] 0% [at 3.72 µM] | fluorescence, % of fluorescein control [6] -0.0437% [at 3.72 µM] | fluorescence, % of triamterene [7] 0.0267% [at 3.72 µM] | fluorescence, % of fluorescent control [8] 0.111% [at 3.72 µM] | fluorescence, % of fluorescein [9] 0.0174% [at 3.72 µM] | fluorescence, % of fluorescent control [10] -0.202% [at 3.72 µM] | activity change [11] -0.151% [at 3.72 µM] | fluorescence, % of fluorescent control [12] -0.187% [at 3.72 µM] | fluorescence, % of Rose Bengal [13] -0.037% [at 3.72 µM] | fluorescence, % of fluorescent control [14] -0.0827% [at 3.72 µM] | fluorescence, % of fluorescent control [16] -0.0831% [at 3.72 µM]

COc1cc(Cl)c(OC)cc1N
inactive: Potency [2] | Potency [3] | Potency [5] | Potency [6] | outcome [7] | Potency [8] | outcome [9] | outcome [10] | outcome [11] | Potency [13] | outcome [14] | Potency [15] | outcome [16] | Potency [17] | Potency [18]

CCc1cc(C2=C(C(=O)O)N(c3ccccc3C(F)(F)F)S(=O)(=O)c3ccccc32)cc2c1OCO2
inactive: Potency [1] | Potency [19] | Potency [5] | Potency [6] | Potency [8] | outcome [9] | outcome [10] | outcome [11] | Potency [12] | Potency [13] | outcome [14] | Potency [15] | outcome [16] | Potency [17]
active: Potency [4] 48 µM

Cc1cccc(Nc2ccccc2)c1
inactive: Potency [19] | Potency [2] | Potency [3] | Potency [5] | Potency [6] | outcome [7] | Potency [8] | outcome [10] | outcome [11] | Potency [13] | outcome [14] | Potency [15] | outcome [16]
active: Potency [4] 43.3 µM

OCCN1CCN(CCCN2c3ccccc3C=Cc3ccccc32)CC1
inactive: Potency [1] | Potency [19] | Potency [3] | Potency [5] | Potency [6] | outcome [7] | Potency [8] | outcome [10] | outcome [11] | Potency [13] | outcome [14] | Potency [15] | outcome [16] | Potency [17]

CCOC(=O)C(F)(F)F
inactive: Potency [1] | Potency [19] | Potency [3] | Potency [5] | Potency [6] | outcome [7] | outcome [9] | outcome [10] | outcome [11] | Potency [12] | Potency [13] | outcome [14] | Potency [15] | outcome [16] | Potency [17] | Potency [18]

COc1cc(Cl)ccc1Oc1ccc(Cl)cc1Cl
inactive: Potency [1] | Potency [2] | Potency [5] | Potency [6] | Potency [8] | outcome [9] | outcome [10] | outcome [11] | Potency [12] | Potency [13] | outcome [14] | outcome [16] | Potency [17]
active: Potency [4] 23.6 µM

Cc1cccc(C)c1OCC(=O)N[C@@H](Cc1ccccc1)[C@@H](O)C[C@H](Cc1ccccc1)NC(=O)[C@H](C(C)C)N1CCCNC1=O
active: Potency [2] 26.6 µM | Potency [18] 23.9 µM
inactive: Potency [1] | Potency [3] | Potency [6] | outcome [7] | Potency [8] | outcome [10] | outcome [11] | Potency [12] | Potency [13] | outcome [14] | Potency [15] | outcome [16] | Potency [17]

O=C(O)c1ccc(-n2nc(-c3ccccc3O)nc2-c2ccccc2O)cc1
inactive: Potency [1] | Potency [3] | Potency [5] | Potency [6] | outcome [7] | Potency [8] | outcome [10] | outcome [11] | Potency [13] | outcome [14] | outcome [16]
active: Potency [19] 13.3 µM

O=C1CCCCCCCCCCCC(=O)OCCO1
inactive: Potency [1] | Potency [2] | Potency [3] | Potency [5] | Potency [6] | outcome [7] | Potency [8] | outcome [9] | outcome [10] | outcome [11] | Potency [12] | Potency [13] | outcome [14] | Potency [15] | outcome [16] | Potency [17] | Potency [18]

CC1CCC(=O)C1=O (configuration not stated)
inactive: Potency [1] | Potency [2] | Potency [3] | Potency [4] | Potency [6] | outcome [7] | Potency [8] | outcome [9] | outcome [10] | outcome [11] | Potency [12] | Potency [13] | outcome [14] | Potency [15] | outcome [16] | Potency [17]

C#Cc1cccc(Nc2ncnc3cc(OCCOC)c(OCCOC)cc23)c1
inactive: Potency [1] | Potency [3] | Potency [5] | Potency [6] | outcome [7] | outcome [9] | outcome [10] | outcome [11] | Potency [12] | Potency [13] | outcome [14] | Potency [15] | outcome [16]
active: Potency [17] 26.8 µM [inconclusive]

CC(C)O.CC(C)O.CCOC(=O)/C=C(\C)O.CCOC(=O)/C=C(\C)O.[Ti]
inactive: Potency [2] | Potency [3] | Potency [5] | Potency [6] | outcome [7] | Potency [8] | outcome [9] | outcome [10] | outcome [11] | Potency [12] | Potency [13] | outcome [14] | outcome [16]

CCCNCC(O)COc1ccccc1C(=O)CCc1ccccc1 (configuration not stated)
inactive: Potency [19] | Potency [2] | Potency [3] | Potency [6] | outcome [7] | Potency [8] | outcome [9] | outcome [10] | outcome [11] | Potency [12] | Potency [13] | outcome [14] | Potency [15] | outcome [16]
